The values below come from PubChem BioAssay (NCI).

Test systems include SK-MEL-2 melanoma; EKVX NSCLC; SN12C renal; UO-31 renal; TK-10 renal; ACHN renal; CAKI-1 renal; A498 renal; CCRF-CEM leukemia; MOLT-4 leukemia; SR leukemia; RPMI-8226 leukemia; OVCAR-8 ovarian; OVCAR-5 ovarian; OVCAR-4 ovarian; SK-OV-3 ovarian; IGROV1 ovarian; OVCAR-3 ovarian; HS 578T breast; NCI/ADR-RES ovarian.
Holding throughout (assay): NCI-60 one-dose screen, 48 h (100 = growth as untreated, 0 = no growth, -100 = all killed)
Settings in all cases: 10 µM unless noted

The panel holds about 83,000 compounds, 20% with a hit somewhere; the sample as a whole holds those more often.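 For each line, cells grew in 96-well plates with the test compound present at a single concentration for 48 hours.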 Unmarked numbers belong to inactive results. Active and inactive are the calls of the source. The calls were made as follows: active = growth percent below 10; inactive = the rest.

Consider `C=C(C)COc1ccc(C(C)(C)C)cc1`, for which the growth was 101% in the test with SK-MEL-2 melanoma; 98.9% in the test with EKVX NSCLC; 103% in the test with SN12C renal; 95.3% in the test on UO-31 renal; 97.1% in the test with TK-10 renal; 105% in the test with ACHN renal. For the same compound, the growth with CAKI-1 renal was 96.2%; with A498 renal, 105%; in the test with CCRF-CEM leukemia, 103%; in the test on MOLT-4 leukemia it was 111%; in the test on SR leukemia it was 96.3%; in the test on RPMI-8226 leukemia, 104%. Also, the growth was 95.4% with OVCAR-8 ovarian; 106% with OVCAR-5 ovarian; 103% with OVCAR-4 ovarian; 95.9% in the test with SK-OV-3 ovarian; 112% in the test on IGROV1 ovarian; 102% in the test on OVCAR-3 ovarian. In addition, the values for the growth with HS 578T breast and in the test on NCI/ADR-RES ovarian were 90.1% and 107%, respectively.

Take `CNc1ccccc1C(N)=O`: the growth in the test with SK-MEL-2 melanoma was 103%; with EKVX NSCLC, 98.4%; with SN12C renal it was 94.8%; in the test on UO-31 renal, 75.5%; with TK-10 renal it was 105%; in the test with ACHN renal, 97.1%. The growth in the test on CAKI-1 renal is 81.4%; in the test with A498 renal it was 121%; in the test with CCRF-CEM leukemia it was 102%; in the test with MOLT-4 leukemia, 117%; in the test on SR leukemia, 109%; with RPMI-8226 leukemia, 110%. Moreover, the growth with OVCAR-8 ovarian is 103%; in the test with OVCAR-5 ovarian it was 117%; in the test with OVCAR-4 ovarian, 109%; in the test on SK-OV-3 ovarian, 107%; in the test on IGROV1 ovarian it was 100%; in the test on OVCAR-3 ovarian, 114%. In addition, in the test with NCI/ADR-RES ovarian, the growth was 97.9%.

For `CC(=O)C[n+]1ccc(C)cc1Sc1ccccc1C`, the growth in the test on SK-MEL-2 melanoma is 127%; with EKVX NSCLC, 103%; in the test on SN12C renal it was 64.8%; with UO-31 renal it was 78.5%; with TK-10 renal it was 106%; in the test with ACHN renal, 97.1%. Further, the growth in the test with CAKI-1 renal is 102%; in the test on A498 renal it was 127%; in the test with CCRF-CEM leukemia, 1.97% (active); in the test with MOLT-4 leukemia, 54.7%; in the test on SR leukemia, 130%; in the test on RPMI-8226 leukemia, 98.6%. Further, the growth in the test with OVCAR-8 ovarian is 88.7%; with OVCAR-5 ovarian, 90%; in the test on OVCAR-4 ovarian, 100%; with SK-OV-3 ovarian, 108%; in the test on IGROV1 ovarian it was 120%; with OVCAR-3 ovarian, 102%. Moreover, the growth was 95.7% with HS 578T breast and 101% in the test on NCI/ADR-RES ovarian.

Take `O=C(Nc1c(Cl)cc(Cl)cc1Cl)ON=C1CCCCC1`: the growth was 107% with SK-MEL-2 melanoma; 105% in the test on EKVX NSCLC; 98.4% in the test on SN12C renal; 90.2% in the test on UO-31 renal; 100% in the test with TK-10 renal; 102% with ACHN renal. Moreover, the growth was 97.2% in the test with CAKI-1 renal; 105% with A498 renal; 102% in the test on CCRF-CEM leukemia; 109% in the test with MOLT-4 leukemia; 98.4% in the test on SR leukemia; 105% with RPMI-8226 leukemia. Besides, the growth was 104% in the test on OVCAR-8 ovarian; 96.4% in the test with OVCAR-5 ovarian; 108% with OVCAR-4 ovarian; 114% in the test with SK-OV-3 ovarian; 109% in the test on IGROV1 ovarian; 105% in the test with OVCAR-3 ovarian. The growth with HS 578T breast is 99.3%; in the test with NCI/ADR-RES ovarian, 109%.

`CC1CCC(C(C)(C)[N+](C)(C)C)CC1` (stereo not drawn): the growth is 114% in the test with SK-MEL-2 melanoma; 96.6% in the test with EKVX NSCLC; 102% in the test on SN12C renal; 94.8% in the test on UO-31 renal; 95.6% with TK-10 renal; 105% with ACHN renal. Further, the growth in the test on CAKI-1 renal is 103%; in the test on A498 renal it was 86.8%; with CCRF-CEM leukemia, 98.4%; with MOLT-4 leukemia, 101%; in the test on SR leukemia, 94%; in the test on RPMI-8226 leukemia, 102%. Further, the growth was 100% in the test with OVCAR-8 ovarian; 104% in the test with OVCAR-5 ovarian; 98.9% in the test on OVCAR-4 ovarian; 102% in the test on SK-OV-3 ovarian; 115% in the test with IGROV1 ovarian; 107% with OVCAR-3 ovarian. The growth was 100% in the test on HS 578T breast and 107% in the test with NCI/ADR-RES ovarian.

Take `COc1ccc(/C=C\C(=O)/C=C/c2ccc(OC)cc2)cc1`: the growth in the test with SK-MEL-2 melanoma is 123%; with EKVX NSCLC, 93.2%; in the test with SN12C renal it was 90.3%; with UO-31 renal it was 69.1%; with TK-10 renal it was 116%; in the test on ACHN renal, 95.5%. Further, the growth in the test on CAKI-1 renal was 87.5%; with A498 renal, 174%; in the test on CCRF-CEM leukemia, 37.4%; in the test with MOLT-4 leukemia, 68.2%; in the test on SR leukemia, 17.7%; with RPMI-8226 leukemia it was -20% (active). Also, the growth in the test on OVCAR-8 ovarian was 101%; in the test with OVCAR-5 ovarian, 107%; in the test on OVCAR-4 ovarian, 88.6%; with SK-OV-3 ovarian, 104%; in the test on IGROV1 ovarian, 92.3%; in the test on OVCAR-3 ovarian, 85.1%. The growth in the test with NCI/ADR-RES ovarian was 99.2%.

With `O=C(O)c1cc(I)ccc1O`, the growth with SK-MEL-2 melanoma was 107%; with EKVX NSCLC, 100%; with SN12C renal, 95.3%; in the test with UO-31 renal, 90.7%; in the test with TK-10 renal, 93.3%; in the test on ACHN renal, 97.6%. In addition, the growth was 103% in the test on CAKI-1 renal; 126% in the test with A498 renal; 99.3% in the test with CCRF-CEM leukemia; 108% in the test on MOLT-4 leukemia; 103% in the test with SR leukemia; 107% with RPMI-8226 leukemia. Also, the growth is 109% with OVCAR-8 ovarian; 97.5% in the test on OVCAR-5 ovarian; 107% in the test on OVCAR-4 ovarian; 103% in the test with SK-OV-3 ovarian; 114% in the test on IGROV1 ovarian; 116% in the test with OVCAR-3 ovarian. Further, the growth in the test with HS 578T breast was 111%; in the test on NCI/ADR-RES ovarian it was 98%.

`S=C(NCc1ccccc1)N1CCC(CCCC2CCN(C(=S)NCc3ccccc3)CC2)CC1`: the growth is 114% in the test on SK-MEL-2 melanoma; 83.5% with EKVX NSCLC; 96.8% with SN12C renal; 84.4% in the test with UO-31 renal; 108% in the test with TK-10 renal; 93.1% in the test on ACHN renal. The growth with CAKI-1 renal was 86.6%; in the test on A498 renal it was 121%; in the test with CCRF-CEM leukemia, 88.8%; in the test on MOLT-4 leukemia it was 88.5%; in the test on SR leukemia, 93.2%; with RPMI-8226 leukemia, 75.5%. The growth in the test with OVCAR-8 ovarian was 96.4%; with OVCAR-5 ovarian, 121%; with OVCAR-4 ovarian it was 76.9%; with SK-OV-3 ovarian it was 100%; in the test with IGROV1 ovarian it was 117%; in the test on OVCAR-3 ovarian it was 95%. In addition, the growth was 108% with HS 578T breast and 99.3% in the test on NCI/ADR-RES ovarian.
